The record followed here is PubChem BioAssay AID463173 (ICCB-Longwood Screening Facility, Harvard Medical School, 2010).

In all, about 52,000 compounds went through this assay and about 4,300 (8.3%) were called active. This is one part of a sample in which actives are shown more often than they occur. Values without a mark were called inactive. No stated cut-off is given here; in the data, active means survival mostly below about 52% (no sharp cut-off); inactive means mostly above about 56%.

In this assay the test system is DeltatarO mutant. Put plainly: S. aureus survival, RN4220 and DeltatarO strains – OD600, teichoic acid synthesis inhibitors, primary screen (AID 463173). To be noted: S. aureus RN4220 wild type/DeltatarO growth, OD600, 18 h, hits give low values, screened at 18.75 µg/mL (by protocol).
For the compound `COc1ccc(Cl)cc1NC(=O)CSc1nnc(C)n2c1cc1sccc12`, the survival is 68%.
To `Cc1ccc(S(=O)(=O)c2nnn3c2nc(N2CCCCC2)c2sccc23)cc1` belongs 104%; to `COc1ccccc1C1CC(=O)NC(C)=C1C(=O)OC1CCCCCC1` (centres undefined), 86%; to `COc1ccc(CCN2C(=O)N(c3ccc(F)cc3)C(=O)C2CC(=O)Nc2ccccc2)cc1OC` (centres undefined), 76%.
`COc1ccc2cc3cc(C(=O)N4CCN(c5cccc(C(F)(F)F)c5)CC4)sc3nc2c1`: the survival is 119%.
With `Cc1ccc(NC(=O)c2ccc(=O)n(CC(=O)Nc3ccccc3)n2)cc1`, the survival is 85%.
With `COc1ccc(N2CCN(CCCNC(=O)c3cc(Nc4ccccc4OC)nc4ccccc34)CC2)cc1`, the survival was 62%.
As for `CCOc1ccc(-n2ccnc2SCC(=O)Nc2cccc3ccccc23)cc1`, the survival is 68%.
With `O=C(Nc1ccc(Cl)c(-c2nc3ccccc3o2)c1)c1ccc(-c2cccc([N+](=O)[O-])c2)o1`, the survival was 37% (active).
`CCOC(=O)c1c(C)oc2nc(C)nc(NCc3cccc(OC)c3)c12`: the survival is 72%.
The value for `CCN(c1ccccc1)S(=O)(=O)c1ccc(NC(=O)c2nc(SC(C)C)ncc2Cl)cc1` was 44% (active); that for `CCN1CCC(N(Cc2ccc(F)cc2)C(=O)Nc2cc(Cl)ccc2C(=O)OC)CC1` was 85%.
On to `Fc1ccc2c(c1)NC(c1ccncc1)=NC(c1cccs1)=N2`, for which the survival is 30% (active).
To `Clc1cccc(N2CCN(c3ncnc4c3nc3n4CCCC3)CC2)c1` belongs 114%.
For the compound `Cc1oc2c(cc(NS(=O)(=O)c3ccc(F)cc3)c3ccccc32)c1C(=O)OCc1ccccc1`, the survival is 54%.
Consider `Cc1nn(CC(=O)NCc2ccc(N(C)C)cc2)c(=O)c2nn(-c3ccccc3)c(C)c12`, for which the survival is 83%.
`CCCNC(=O)Cn1ncc2c3ccccc3n(CCC)c2c1=O`: the survival was 128%.
`COCCN1Cc2cccc(C(=O)Nc3ccc(Cl)cc3Cl)c2C1=O`: the survival was 59%.
As to `COc1ccc(OC)c(NC(=O)CSc2c3c(nc4cc(Cl)ccc24)CCCC3)c1`, the survival was 86%.
Consider `Cc1ccc(SCC(=O)Nc2cccc(-c3nc4cc(Cl)ccc4o3)c2C)cc1`, for which the survival was 60%.
To `O=C(Nc1ccc(O)c(-c2nc3ccccc3o2)c1)c1sc2ccccc2c1Cl` belongs 105%.
Take `CCOc1ccc(-n2c(C)nc3c(cnn3-c3ccc(C)cc3)c2=O)cc1`: the survival is 76%.
For the compound `CCN(CC)C(=O)Cn1nnc2sc(-c3ccccc3)cc2c1=O`, the survival was 56%.
The value for `CCOC(=O)c1c(-c2ccccc2)oc2ccc(NS(=O)(=O)c3ccc(C(C)C)cc3)cc12` was 70%; that for `COc1ccc(N2CCN(CC(O)COc3ccc(C)cc3C)CC2)cc1` (centres undefined) was 98%; that for `Cc1cccc(-c2nc3c(cnn3-c3ccccc3)c(=O)n2-c2ccc(Br)cc2)c1` was 139%.
The value for `CC(=O)c1ccc(NC(=O)CSc2ccc3nnc(CCNS(=O)(=O)c4ccc(C)cc4)n3n2)cc1` was 67%; that for `CCOC(=O)c1cccc(NC(=O)N2CC(CC)Oc3ccccc32)c1` (centres undefined) was 54%.
To `CCOc1ccc(NCc2nc3ccccc3n2CCOc2ccc(C)cc2)cc1` belongs 1% (active); to `CC(=O)N1CCc2c(sc3c2c(=O)n(-c2cccc(Cl)c2C)c(=O)n3Cc2ccccc2C)C1`, 61%.
On to `CCOc1ccc2[nH]c(=O)c(CN(CC3CCCO3)C(=O)N(CC)CC)cc2c1` (centres undefined), for which the survival is 98%.
`CCNC(=O)Nc1ccc2nc(C)n(Cc3cccc(Cl)c3)c(=O)c2c1`: the survival was 104%.
Turning to `CCc1cccc(C)c1NC(=O)Cn1c(=O)cc(C(F)(F)F)c2c(C)nn(C)c21`, the survival is 85%.
With `Cc1nn(C(=O)c2ccccc2F)c(C)c1S(=O)(=O)N1CCCCCC1`, the survival was 83%.
For the compound `COC(=O)c1c(NC(=O)CCCOc2ccccc2)sc2c1CCC(C)C2` (centres undefined), the survival was 2% (active).
The value for `CCOc1ccc(-n2c(=O)c3c(C)c(C)sc3n(Cc3ccc(C(C)(C)C)cc3)c2=O)cc1` was 52% (active); that for `CCOC(=O)C(Cc1ccccc1)NC(=O)Cn1nnc(-c2ccc(C)cc2)n1` (centres undefined) was 59%; that for `COc1ccc(-c2nc3ccccc3o2)cc1NC(=O)c1ccc(OCC(C)C)cc1` was 40%.
For the compound `CNC(=O)c1c(-c2ccccc2)oc2ccc(OC)cc12`, the survival was 90%.
In the case of `COc1ccccc1N1CCN(C(=O)c2cn(C)c3ccc(S(=O)(=O)N4CCOCC4)cc3c2=O)CC1`, the survival was 84%.
The value for `COc1cc(NC(=O)C(CC(C)C)N2Cc3ccccc3C2=O)cc(OC)c1` (centres undefined) was 108%.
Regarding `Cc1ccc(OC(=O)c2cc(-c3ccc(Cl)cc3)on2)c(C)c1`, the survival was 92%.
`CCOc1ccc(NCc2cccn2-c2nnc(N3CCC(C(=O)NCc4cccc(OC)c4)CC3)s2)cc1`: the survival was 80%.
On to `COCCCn1c(SCC(=O)NCc2ccccc2)nc2c(sc3ccccc32)c1=O`, for which the survival was 82%.
To `CCCN1C(=O)c2[nH]nc(-c3ccccc3)c2C1c1cccc(O)c1` (centres undefined) belongs 54%; to `CCCN(C(=O)Cc1nc(-c2ccc(OC)cc2)no1)c1ccccc1C`, 85%.
In the case of `CCCCC1CCC(C(=O)N2CC(=O)Nc3ccc(F)cc3C2c2ccc(F)cc2)CC1` (centres undefined), the survival is 38% (active).
With `COc1ccc2c(c1)CC(C(=O)Nc1ccc(OC)cc1OC)CO2` (centres undefined), the survival is 89%.
Turning to `Cc1cccc(NC(=O)c2sc(-n3nc(C)c(CCC(C)C)c3C)nc2C)c1C`, the survival is 62%.
On to `COc1cc(C2CC(=O)N(Cc3cccc(F)c3)c3ccccc3S2)cc(OC)c1OC` (centres undefined), for which the survival is 103%.
The value for `CCOc1ccc(NC(=O)CC2C(=O)N(c3cccc(C)c3)C(=O)N2Cc2ccco2)cc1` (centres undefined) was 83%.
As to `COc1ccccc1CCNC(=O)C(C)Sc1nc(-c2ccccc2)cc(C(F)(F)F)n1` (centres undefined), the survival is 65%.
In the case of `CN(C)C(=O)Cn1nc(-c2ccccc2)c2ccccc2c1=O`, the survival was 92%.
The value for `Cc1ccc(NC(=O)c2oc3ccc(S(=O)(=O)N(C)C4CCCCC4)cc3c2C)cc1Cl` was 95%; that for `COc1ccc(S(=O)(=O)N(CCc2ccccc2)CC(N)=O)cc1` was 88%; that for `Nc1c(C(=O)Nc2ccc(C(=O)O)cc2)sc2nc3c(cc12)CCCC3` was 42% (active).
As for `CCCSc1ncc(Cl)c(C(=O)Nc2c(C(=O)Nc3ccc(C)cc3)oc3ccccc23)n1`, the survival was 62%.
For `COc1ccc(NC(=O)CCS(=O)(=O)c2nc(-c3ccc4c(c3)OCO4)cc(C(F)(F)F)n2)cc1OC`, the survival was 79%.
As to `COc1ccc(NC(=O)CCSc2nc(-c3ccco3)cc(C(F)(F)F)n2)cc1`, the survival is 57%.
As to `CCc1ccc(NC(=O)CC2C(=O)N(c3ccccc3)C(=O)N2C(C)C)cc1` (centres undefined), the survival is -5% (active).
Regarding `Cc1ccc(C)c(Cn2c(=O)n(Cc3ccccc3)c(=O)c3c2c2cc(C)ccc2n3C)c1`, the survival was 78%.
Turning to `Fc1ccccc1N1CCN(c2ncc3c(n2)CCN(Cc2ccc(Br)s2)C3)CC1`, the survival is 66%.
The value for `CCCCN(C)CCNC(=O)c1ccc2c(c1)NC(=O)CN2` was 71%; that for `CCC(C)c1ccc2oc(-c3ccc(NC(=O)c4cc5ccccc5o4)cc3)nc2c1` (centres undefined) was 46% (active).
Take `CCOc1cc(S(=O)(=O)NCCc2c(C)[nH]c3ccc(C)cc23)ccc1Br`: the survival is 92%.
As to `Cc1cccc(OC(=O)c2cc(-c3ccc4c(c3)OCCO4)on2)c1`, the survival was -2% (active).
For the compound `CCOC(=O)c1noc2ncn(CC(=O)Nc3ccccc3OC)c(=O)c12`, the survival was 118%.
As for `Cc1cc(=O)[nH]c(SCC(=O)OCc2ccccc2)c1C#N`, the survival is 102%.
The value for `COC(=O)CC1Oc2ccc(F)cc2-n2cc(-c3ccc(C)cc3)nc21` (centres undefined) was 91%; that for `Cc1ccc(CS(=O)(=O)c2ncc(Cl)c(C(=O)Nc3nnc(C(C)C)s3)n2)cc1` was 54%.
As to `O=C(Nc1ccc2oc(-c3cccnc3)nc2c1)c1ccc(-c2ccccc2)o1`, the survival was 45% (active).
To `CCOC(=O)c1cc2c(=O)n3ccccc3nc2n(CC2CCCO2)c1=NC(=O)c1cc(C)cc(C)c1` (centres undefined) belongs 44% (active); to `CCOC(=O)c1ccc(NC(=O)CC2C(=O)OCCN2CC)cc1` (centres undefined), 61%; to `CCCSc1nnc2n(-c3cccc(C)c3)c(=O)c3c4c(sc3n12)CCCC4`, 5% (active).
To `Cc1cc(C)cc(NC(=O)CSc2nc3ncccc3[nH]2)c1` belongs 76%.
For the compound `CCNc1nc2c(c(=O)[nH]c(=O)n2C)n1CC(O)COc1ccc(Cl)cc1Cl` (centres undefined), the survival is 180%.
To `COCCCNC(=O)c1c(NC(=O)c2nc(S(C)(=O)=O)ncc2Cl)sc2c1CCCC2` belongs 53%; to `CCSc1ncc(Cl)c(C(=O)Nc2c(C(=O)c3ccccc3)oc3ccccc23)n1`, 79%.
Turning to `CC(=O)c1cccc(NC(=O)CN2C(=O)c3ccccc3Sc3ncccc32)c1`, the survival was 95%.
For the compound `O=C(CN1C(=O)C2(SCC(=O)N2c2ccc(F)c(F)c2)c2ccccc21)Nc1ccccc1F` (centres undefined), the survival was 94%.
The value for `Cc1ccccc1C(=O)Nc1sc2c(c1C(=O)N1CCC(C)CC1)CCCC2` was 58%; that for `O=C1[C@@H]2CSC(c3ccc(Cl)cc3)N2C(=O)N1c1ccccc1` (some centres undefined) was 71%; that for `CCOC(=O)c1cnc2ccc(OC(F)(F)F)cc2c1Nc1ccccc1C(=O)O` was 37% (active).
On to `CCc1nn(Cc2ccc(Cl)cc2)c(=O)c2cc3cc(C)ccc3n12`, for which the survival was 94%.
For `CCC(Sc1nc2nccnc2c(=O)n1Cc1ccc(Cl)cc1)C(=O)NC1CCCCC1` (centres undefined), the survival is 19% (active).
As for `CCCN(CCC)CC(O)Cn1cc(/C=C/C(=O)c2ccc(OC)cc2)c2ccccc21` (centres undefined), the survival is 11% (active).
For the compound `Cc1cc(C)n(-c2nc(C)c(C)c(=O)n2CC(=O)Nc2ccc([N+](=O)[O-])cc2)n1`, the survival is 77%.
To `Cc1nn(CCC(=O)NCc2ccc(N(C)C)cc2)c(=O)c2nn(-c3ccccc3)c(C)c12` belongs 95%; to `COc1ccc(N(C)C(=O)c2nc(-c3cccc(F)c3)n3c2CCCCC3)c(OC)c1`, 74%.
